Results filed as inconclusive are left out. A call without a number means that no potency is given here. Calls of active or inactive are those of the source. The call rests on the fitted dose curve; in most records, active means well fitted inhibition curve with a large enough effect; inconclusive means small, poorly fitted or top-dose-only effect, or effect the other way; inactive means flat fitted curve, though single readings scatter.

ATP-dependent 6-phosphofructokinase (Trypanosoma brucei brucei), sequence (O15648 whole entry, looked up): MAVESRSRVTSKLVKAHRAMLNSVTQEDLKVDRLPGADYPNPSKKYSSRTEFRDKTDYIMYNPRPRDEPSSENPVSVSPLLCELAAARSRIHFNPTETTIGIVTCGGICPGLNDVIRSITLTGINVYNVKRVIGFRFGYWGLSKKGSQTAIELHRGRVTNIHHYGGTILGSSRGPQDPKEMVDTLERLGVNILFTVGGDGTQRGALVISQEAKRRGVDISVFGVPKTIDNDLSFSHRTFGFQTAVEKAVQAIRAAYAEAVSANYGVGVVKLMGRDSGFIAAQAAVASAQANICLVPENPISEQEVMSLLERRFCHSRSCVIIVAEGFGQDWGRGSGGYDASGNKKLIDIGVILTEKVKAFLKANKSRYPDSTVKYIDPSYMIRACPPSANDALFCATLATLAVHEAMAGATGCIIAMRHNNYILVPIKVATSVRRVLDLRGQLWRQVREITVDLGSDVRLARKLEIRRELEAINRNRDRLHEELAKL

This assay has as its target ATP-dependent 6-phosphofructokinase (Trypanosoma brucei brucei) (UniProt O15648). Kind of assay: qHTS Assay to Find Inhibitors of T. brucei phosphofructokinase: hit validation (AID 492961).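 Further: luminescence reports ADP formed as PFK phosphorylates fructose-6-phosphate with ATP.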 The following applies: T. brucei PFK, ADP-Glo luminescence; series mostly up to 51.4 µM. In a few lines:
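Inhibition of parasite PFK is measured as reduced ADP formation, quantified via luciferase after ATP depletion. Assay used 0.1 mM ATP, 0.5 mM F6P, 1.25 nM enzyme, 45 min incubation.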
(In general: In qHTS, concentration-response curves come from the screen itself.)
For the compound `CCCCC[C@H](O)/C=C/[C@H]1[C@H](O)CC(=O)[C@@H]1C/C=C\CCCC(=O)O`, the Potency entry is “inactive”.

For `COC(=O)C(CN)c1c[nH]c2ccc(OC)cc12` (stereo unspecified), the Potency result is “inactive”.

In the case of `CC1C(=O)CC2C3(C)CCC2(C(C)C(=O)O)C(=O)C13` (stereo unspecified), the Potency result was “inactive”.

Take `CC1=C(/C=C/C(C)=C/C=C/C(C)=C/C(=O)Oc2c(C)c(C)c3c(c2C)CC[C@@](C)(CCC[C@H](C)CCC[C@H](C)CCCC(C)C)O3)C(C)(C)CCC1`: the Potency result is “inactive”.

Take `COc1ccc(/C=N/NC(=O)c2ccncc2)c(C(=O)O)c1OC`: the Potency result was “inactive”.

For the compound `CCOc1ccc(S(=O)(=O)O)c2cccnc12`, the Potency entry was “inactive”.

For `CC1=CCC2CC1C2(C)C` (stereo unspecified), the Potency entry was “inactive”.

Take `Cc1ncc(C[n+]2csc(CCOP(=O)(O)OP(=O)(O)O)c2C)c(N)n1`: the Potency result is “inactive”.

In the case of `CN(C)CCCSc1ccccc1NC(=O)/C=C/c1ccccc1`, the Potency entry is “inactive”.

Turning to `C/C(=C\C(=O)OCCCCCCCCC(=O)O)C[C@@H]1OC[C@H](C[C@@H]2O[C@H]2[C@@H](C)[C@H](C)O)[C@@H](O)[C@H]1O`, the Potency entry is “inactive”.

`C[Si](C)(C)O[Si](C)(C)C`: the Potency entry was “inactive”.

On to `O=C(Nc1ccc(O)cc1)c1ccccc1O`, for which the Potency result is “inactive”.

Regarding `O=C(/C=C/c1cccc(F)c1)NC1CC1`, the Potency result was “inactive”.

For `Cc1c(Cl)cccc1Nc1ncccc1C(=O)O`, the Potency result was “inactive”.

With `CN(C)CCC=C1c2ccccc2C(C)(C)c2ccccc21`, the Potency entry was “inactive”.

Regarding `CCN(CC)CCOc1ccc2nc(N(C)C)sc2c1`, the Potency result was “inactive”.

For `CC(C)CCCCCCc1ccc(O)cc1`, the Potency result was “inactive”.

For `CCOC(C)OCC`, the Potency entry was “inactive”.

As to `CC1(O)CCC(C(C)(C)O)CC1` (stereo unspecified), the Potency result is “inactive”.

`C=CCOc1ccc(CC(=O)O)cc1Cl`: the Potency entry is “inactive”.

With `COC(=O)CCC[N+](C)(C)C`, the Potency entry was “inactive”.

`CN(Cc1ccccc1)Cc1ccccc1`: the Potency entry is “inactive”.

As for `CCOC(=O)c1c[nH]c2cc(OCC(C)C)c(OCC(C)C)cc2c1=O`, the Potency entry is “inactive”.

Regarding `OB(O)O`, the Potency result was “inactive”.

As for `OC/C=C/c1ccccc1`, the Potency entry was “inactive”.

On to `O=[N+]([O-])c1c(Cl)cccc1-c1c[nH]cc1Cl`, for which the Potency entry was “inactive”.

Consider `CN1CCc2c(c3ccccc3n2Cc2ccccc2)C1`, for which the Potency entry is “inactive”.

On to `Cc1cc(C(=O)NCCc2ccc(S(=O)(=O)NC(=O)NN3CCCCCC3)cc2)no1`, for which the Potency entry is “inactive”.

As for `COc1cc(C)c(/C=C/C(C)=C/C=C/C(C)=C/C(=O)O)c(C)c1C`, the Potency entry was “inactive”.

Consider `Oc1cc(O)cc(O)c1`, for which the Potency entry was “inactive”.

As to `Cc1ccccn1`, the Potency result is “inactive”.

Turning to `C[C@H](N)C(=O)N[C@@H](C)P(=O)(O)O`, the Potency entry was “inactive”.

For `FC(F)(F)COCC(F)(F)F`, the Potency entry was “inactive”.

For the compound `O=C(c1cc2ccccc2o1)N1CCN(Cc2ccccc2)CC1`, the Potency result was “inactive”.

For `CN1c2c(nc(N)[nH]c2=O)NCC1CNc1ccc(C(=O)NC(CCC(=O)O)C(=O)O)cc1` (stereo unspecified), the Potency entry is “inactive”.

Turning to `C[N+]1(C)[C@@H]2CC(OC(=O)C(O)(c3cccs3)c3cccs3)C[C@H]1[C@@H]1O[C@@H]12` (stereo partly specified), the Potency result is “inactive”.
